The values that follow come from PubChem BioAssay (NCATS).

Test [1] concerns PC49. In words: qHTS profiling for inhibitors of Plasmodium falciparum proliferation (AID 504749). The note with it: P. falciparum in erythrocytes, SYBR Green DNA, 72 h; series mostly up to 28.7 µM. The gist of the method: (§1)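 P. falciparum-infected erythrocytes (0.3% parasitemia, 2.5% hematocrit final) were exposed to compounds for 72 h at 37 C in 5% CO2, then lysed with SYBR Green buffer overnight at room temperature; parasite DNA fluorescence was normalized to artemisinin and DMSO controls.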
(In general: In qHTS, concentration-response curves come from the screen itself.)

Test [2] has as its system SC27B. Described as above. The note with it: P. falciparum in erythrocytes, SYBR Green DNA, 72 h; series mostly up to 28.7 µM. The gist of the method: as §1
In test [3] the test system is TAB113. Described as above. The note with it: P. falciparum in erythrocytes, SYBR Green DNA, 72 h; series mostly up to 28.7 µM. The essentials:
as §1

Test [4] deals with TAB165. The test is described as above. The note with it: P. falciparum in erythrocytes, SYBR Green DNA, 72 h; series mostly up to 28.7 µM. The essentials:
as §1

Test [5] relates to W2. The description is as above. The note with it: P. falciparum in erythrocytes, SYBR Green DNA, 72 h; series mostly up to 28.7 µM. The essentials:
as §1

The test system of test [6] is CRL-7250. In words: Cytotoxic Profiling of Annotated Libraries Using Quantitative High-Throughput Screening (AID 1296008). For max response: % is set by controls: 0 for no effect and ±100 for the full control effect. The note with it: Five cell lines viability, CellTiter-Glo ATP luminescence, 48-72 h; max response: stronger effect = lower value. The gist of the method: (§2)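 Compounds were pin-transferred onto cells and incubated 48 or 72 hr at 37 degree Celsius, 95% humidity. CellTiter-Glo was added, plates sat 10 min at room temperature, then ATP-coupled luminescence was imaged as the viability read-out.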
Background: ATP-based viability assays read luminescence as a measure of living cells.

The subject of test [7] is HEK293. Described as above. The note with it: Five cell lines viability, CellTiter-Glo ATP luminescence, 48-72 h; max response: stronger effect = lower value. The essentials: as §2
The subject of test [8] is HaCat. The test is described as above. The note with it: Five cell lines viability, CellTiter-Glo ATP luminescence, 48-72 h; max response: stronger effect = lower value. The gist of the method: as §2
Test [9] relates to KB-3-1. The test is described as above. The note with it: Five cell lines viability, CellTiter-Glo ATP luminescence, 48-72 h; max response: stronger effect = lower value. The essentials: as §2
The test system of test [10] is NIH3T3. The test is described as above. The note with it: Five cell lines viability, CellTiter-Glo ATP luminescence, 48-72 h; max response: stronger effect = lower value. The gist of the method:
as §2

In test [11] the test system is HACAT. In words: qHTS assay to identify novel small-molecules to repurpose for Merkel cell carcinoma treatment (AID 1296009). The note with it: MCC and control cell lines, CellTiter-Glo viability, 72 h; at 44.8 µM (top of the series) unless noted. The gist of the method:
(§3)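 Cells exposed to NPC (8-point) and MIPE (11-point) compound dilutions for 72 hr at 37 degree celsius; viability read by CellTiter-Glo luminescence, normalized to no-cell and DMSO in-plate controls.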

Test [12] relates to MCC-13. The description is as above. The note with it: MCC and control cell lines, CellTiter-Glo viability, 72 h; series mostly up to 46 µM. The gist of the method: as §3
For test [13], the system named is MCC-26. The test is described as above. The note with it: MCC and control cell lines, CellTiter-Glo viability, 72 h; series mostly up to 46 µM. The essentials:
as §3

Test [14] deals with MKL-1. Described as above. The note with it: MCC and control cell lines, CellTiter-Glo viability, 72 h; series mostly up to 46 µM. The gist of the method: as §3
Test [15] has as its system MKL-2. Described as above. The note with it: MCC and control cell lines, CellTiter-Glo viability, 72 h; series mostly up to 46 µM. The essentials:
as §3

In test [16] the test system is UISO. Described as above. The note with it: MCC and control cell lines, CellTiter-Glo viability, 72 h; series mostly up to 46 µM. The essentials: as §3
In test [17] the test system is WaGa. The test is described as above. The note with it: MCC and control cell lines, CellTiter-Glo viability, 72 h; series mostly up to 46 µM. The essentials:
as §3

Test [18] deals with TAB109. Nature of the test: qHTS profiling for inhibitors of Plasmodium falciparum proliferation (AID 504749). The note with it: P. falciparum in erythrocytes, SYBR Green DNA, 72 h; series mostly up to 28.7 µM. The gist of the method: as §1
For test [19], the system named is NIH3T3. In words: qHTS assay to identify novel small-molecules to repurpose for Merkel cell carcinoma treatment (AID 1296009). The note with it: MCC and control cell lines, CellTiter-Glo viability, 72 h; at 44.8 µM (top of the series) unless noted. The gist of the method:
as §3

Test [20] relates to HEK293T. Described as above. The note with it: MCC and control cell lines, CellTiter-Glo viability, 72 h; at 44.8 µM (top of the series) unless noted. The gist of the method: as §3

“And” between values parts separate entries of the source, which are not always exact repeats. Equal entries are not always repeated. Inconclusive results are not listed. A structure can be active in one record and inactive in another. The source made the active and inactive calls. Calls come from the whole dose curve; as a rule, active = well fitted inhibition curve with a large enough effect; inconclusive = small, poorly fitted or top-dose-only effect; inactive = flat fitted curve, though single readings scatter.
Note: nearly all actives have a fitted effect of over 60% in size.
Potency is the fitted concentration of half-maximal effect.

As for `CCn1cc(C(=O)O)c(=O)c2cc(F)c(N3CCNCC3)cc21`, the Potency entry in test [1], in test [2], in test [3], in [4], in test [12] and in test [13] was “inactive” each time. In addition, the Potency entry in test [14], in test [15], in [16] and in test [17] was “inactive” throughout. Further, the Potency in test [5] was 2.56 µM (active). Besides, the max response is -1.25% (inactive) and -6.48% (inactive) in [6]; -12.4% (inactive) and -3.6% (inactive) in [7]; -20% (inactive) in test [8]; -20.2% (inactive) and -20.3% (inactive) in [9]; -0.113% (inactive) and -7.16% (inactive) in test [10]. The result in test [8], in test [9] and in [11] was inactive.

As to `Cn1nnc2c(C(N)=O)ncn2c1=O`, the Potency entry in test [1], in test [2], in [18], in [3], in [4] and in [5] was “inactive” each time. The Potency entry in test [12], in [13], in [14], in [15], in test [16] and in test [17] was “inactive” throughout. The max response is 3.05% (inactive) in test [6]; 0.848% (inactive) in test [8]; 3.98% (inactive) and 7.43% (inactive) in test [9]; -16.1% (inactive) in [10]. The call in [6], in [8], in [10], in [11] and in test [19] was inactive.

As to `COc1cc([C@@H]2c3cc4c(cc3[C@H](O)[C@H]3COC(=O)[C@H]23)OCO4)cc(OC)c1OC`, the Potency in [1] is 8.91 µM (active); in test [2] it was 4.47 µM (active); in test [18] it was 2.51 µM (active); in test [3], 3.16 µM (active); in [4], 2.24 µM (active); in test [5], 1.69 µM (active). Also, the Potency in test [6] is 29.9 nM (active); in test [9], 32.6 nM (active) and 0.8 nM (active); in test [12] it was 94.4 nM (active) and 2.6 nM (active); in test [15], 13.2 nM (active); in test [17] it was 47.3 nM (active) and inactive. Further, the max response in test [6] was -103% (inactive). For the same compound, the result in test [8] and in test [11] was inactive. In addition, the Potency entry in [14] is “inactive”.

Turning to `Cc1noc(NS(=O)(=O)c2ccc(N)cc2)c1C`, the Potency entry in test [1], in [2], in test [18], in [3], in test [4] and in test [12] was “inactive” throughout. In addition, the Potency entry in test [14], in test [15], in test [16] and in [17] was “inactive” each time. Further, the max response in test [6] was 4.08% (inactive) and -1.95% (inactive); in test [8], 1.98% (inactive); in test [9], -4.11% (inactive) and 1.03% (inactive); in test [10] it was -2.78% (inactive) and -1.88% (inactive). In addition, the outcome in test [7], in [8], in test [9], in [11] and in test [20] was inactive.

As to `COc1ccc2c(c1)c(CC(=O)OCC(=O)O)c(C)n2C(=O)c1ccc(Cl)cc1`, the max response in [6] is -1.43% (inactive) and 4.64% (inactive); in test [7] it was -16.6% (inactive); in test [8], -2.32% (inactive) and -4.14% (inactive); in [9], -10.9% (inactive) and 5.13% (inactive); in [10], -11.9% (inactive) and 4.26% (inactive). Further, the compound was classed as inactive in [7] and in [20]. For the same compound, the Potency result in [12], in [13], in test [14], in [15], in test [16] and in test [17] was “inactive” throughout.
